Assay outcomes from PubChem.
Most compounds without a hit are left out; they make up all but 2.8% or so of the library.
esBAF inh = blocks esBAF chromatin remodeling in mouse ES cells; Bmi1-luciferase knock-in reporter, 24 h; 100% = twice the neutral-well signal; reporter increase, % at 12.5 µM; 2% of 350,000 active; AID 602393; in the data active = activation above about 40%; inconclusive = no clear call, values can overlap the other calls;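 also: a rise in the Bmi1 reporter signal indicates esBAF inhibition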
GAA850 FXN act = activators of GAA850 frataxin (FXN) promoter; activation, % at 6 µM; HEK293 lucGAA850 FXN promoter luciferase reporter, 24 h; percent of 10 µM SAHA response; 0.56% of 360,000 active;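 active = activation above the average of all compounds screened plus 3 SD, cutoff fixed separately per campaign, cut at about 7.5% in these data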
Wnt bcat act = activators of Wnt/beta-catenin signaling | activation, % at 9.35 µM | Wnt/beta-catenin reporter cell assay, activator, plate reader | 1.2% of 300,000 active | AID 743398; in the data active = activation above about 30%, passing the limit was not always enough; inconclusive = no clear call, values can overlap the other calls
MITF act = MITF TRPM1 promoter activation in melanoma cells; SK-MEL-5 TRPM1-promoter luciferase, 24 h; % of positive control, neutral wells = 0; activation, % at 12.5 µM; 0.75% of 300,000 active; AID 588334;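 active = mean activation of at least 80% with every replicate also reaching 80%; inconclusive = mean reaches 80% but some replicate falls short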
Large screens that a line does not name were inactive; ! = not active in a repeat.

Cc1nc2cc3ccccc3cc2s1	none
COC(=O)c1c(NC(=O)CN2CCC3(O)CCCCC3C2c2ccccc2OC)sc(C)c1C (stereo unspecified)	none (no result: esBAF inh)
O=C(Nc1ccc(Cl)c([N+](=O)[O-])c1)c1ccc2c(c1)OCCO2	esBAF inh 86, MITF act 95
CCOC(=O)CNC(=O)CSc1nc(C)cc(C)c1C#N	none
C[C@@H]1CN([C@@H](C)CO)C(=O)Cc2cc(NC(=O)Nc3ccc(F)cc3)ccc2O[C@@H]1CN(C)C(=O)Nc1ccccc1	none (no result: GAA850 FXN act, Wnt bcat act, MITF act)
COc1cc2c(cc1OC)-c1cc(Nc3ccc(C)cc3)nc(=O)n1CC2	none
O=C(COC(=O)c1ccc(F)c(S(=O)(=O)N2CCCCC2)c1)NCc1ccc(F)cc1	Wnt bcat act 40
O=C(Nc1ccc(N2CCCCC2)c(Cl)c1)c1ccc2c(c1)OCCO2	esBAF inh 52 (no result: MITF act)
O=C(N[C@H]1CC[C@H](CCn2cc(C3(O)CCCC3)nn2)O[C@@H]1CO)c1ccccc1F	none (no result: GAA850 FXN act, Wnt bcat act, MITF act)
C[C@@H]1CN([C@@H](C)CO)S(=O)(=O)c2ccc(C#Cc3cccnc3)cc2O[C@H]1CN(C)C(=O)CN(C)C	none (no result: GAA850 FXN act, Wnt bcat act, MITF act)
CO[C@@H]1CN(C)C(=O)c2ccc(NC(=O)c3cccc(F)c3)cc2OC[C@@H](C)N(C(C)=O)C[C@@H]1C	none (no result: GAA850 FXN act, Wnt bcat act, MITF act)
CC(C)C[C@@H](CSc1ccccc1)N1CCN(C)CCC1=O	none
Cc1ccc(Cn2ccsc2=NC(=O)COC(=O)c2ccc(O)cc2O)cc1	esBAF inh 47
CCOc1cc(/C=N/Nc2ncnc(Cl)c2N)ccc1O	esBAF inh 57 (no result: Wnt bcat act)
C[C@H]1CN([C@@H](C)CO)C(=O)c2cccc(NS(=O)(=O)c3ccc(F)cc3)c2O[C@H]1CN(C)CC1CCCCC1	none (no result: GAA850 FXN act, Wnt bcat act, MITF act)
Cc1ccc2nc(NC(=O)C3CC3C)sc2c1 (stereo unspecified)	esBAF inh 72
COc1cccc(CN(C(=O)c2cc3ccccc3oc2=O)C2CC2)c1	esBAF inh 56.7, Wnt bcat act inconclusive (no result: MITF act)
CC(=O)c1ccc(OCc2cc(C(=O)NC3CCCCC3)no2)cc1	Wnt bcat act 32, MITF act 103 (no result: esBAF inh)
Cc1ccccc1C(=O)O/N=C(\N)c1ccncc1	Wnt bcat act 40 (no result: esBAF inh)
Cc1ccc(Nc2nc(N)nc(CSCCO)n2)cc1	esBAF inh inconclusive
O=C(COc1ncnc2cc(Cl)ccc12)c1ccccc1	esBAF inh 71
Cc1ccc(NC(=O)Nc2ccnc(-c3cccnc3)n2)cc1	Wnt bcat act 55 (no result: esBAF inh)
COc1ccc2nc(/N=C(\N)NC(=O)C(C)(C)C)nc(C)c2c1	esBAF inh 48 (no result: Wnt bcat act)
COc1ccc(CN(C(=O)c2cc3ccccc3oc2=O)C2CCS(=O)(=O)C2)cc1OC (stereo unspecified)	esBAF inh 61.9
O=C(C1CC1)N1CC[C@@H]2[C@H]1c1cc(Br)ccc1N[C@@H]2CO	esBAF inh 47 (no result: GAA850 FXN act, Wnt bcat act, MITF act)
O=C(CC1CC1)Nc1ccc2c(c1)[C@H]1C[C@@H](CC(=O)N3CCc4ccccc4C3)O[C@H](CO)[C@H]1O2	none (no result: GAA850 FXN act, Wnt bcat act, MITF act)
C[C@H]1CN([C@@H](C)CO)S(=O)(=O)c2ccc(-c3ccccc3)cc2O[C@H]1CN(C)C	none (no result: GAA850 FXN act, Wnt bcat act, MITF act)
CC(C)NC(=O)Nc1cccc2c1O[C@@H](CN(C)C(=O)Nc1ccc(F)cc1)[C@@H](C)CN([C@H](C)CO)C2=O	none (no result: GAA850 FXN act, Wnt bcat act, MITF act)
Cc1c(/C=C/C(=O)c2cccs2)cnn1C	Wnt bcat act 57
O=C(c1ccco1)n1nc(-c2ccc(Cl)cc2)nc1NCc1ccco1	none (no result: MITF act)
O=[N+]([O-])c1cccc(-c2nc(-c3ccccc3)no2)c1	esBAF inh 73 (no result: Wnt bcat act)
Cc1noc(C)c1S(=O)(=O)N(C)C[C@H]1OCCCC[C@H](C)Oc2ccc(NC(=O)Nc3ccc(F)cc3)cc2C(=O)N([C@@H](C)CO)C[C@@H]1C	none (no result: GAA850 FXN act, Wnt bcat act, MITF act)
Cc1ccc(NC(=O)Nc2cccc(C)n2)cc1	Wnt bcat act 40
CCCC(=O)Nc1ccc2c(c1)C(=O)N(C)C[C@H](OC)[C@H](C)CN(C(=O)c1ccncc1)[C@H](C)CO2	none (no result: GAA850 FXN act, Wnt bcat act, MITF act)
Clc1ccc(OCc2nnc(-c3ccccc3Br)o2)c(Cl)c1	esBAF inh 79, MITF act 106
COc1ccc(S(=O)(=O)N(C)C[C@@H]2Oc3ccc(NS(=O)(=O)c4cn(C)cn4)cc3CC(=O)N([C@@H](C)CO)C[C@@H]2C)cc1	none (no result: GAA850 FXN act, Wnt bcat act, MITF act)
COCC(=O)Nc1ccc2c(c1)C(=O)N(C)[C@H]1CC[C@@H](CC(=O)NCc3ccccc3)O[C@H]1CO2	none (no result: GAA850 FXN act, Wnt bcat act, MITF act)
c1ccc(Oc2cccc(OCCn3cncn3)c2)cc1	none (no result: esBAF inh)
CCOc1cc(C2NN=C(c3ccc(C)cc3)S2)ccc1O (stereo unspecified)	Wnt bcat act 63 (no result: esBAF inh)
O=C(NCC1CCCO1)c1ccc2[nH]c3c(c2c1)CCCC3 (stereo unspecified)	esBAF inh 44.5
O=C(/C=C/c1ccco1)N1CCc2ccccc21	none
Cc1ccccc1NC(=S)c1ccc2ccccc2n1	esBAF inh 70
CCOC(=O)N1CCN(C(=O)c2cc(COc3ccc(F)cc3F)on2)CC1	none (no result: esBAF inh)
Cn1nnnc1SCC(=O)Nc1nc2c(s1)CCCC2	Wnt bcat act inconclusive, MITF act 93
c1ccc(COc2ccc(OCCn3cncn3)cc2)cc1	esBAF inh 68, MITF act inconclusive (no result: Wnt bcat act)
CCC(=O)NC(=S)Nc1ccc(NC(=O)c2ccc(OC)cc2)cc1	none (no result: esBAF inh)
O=C(c1ccco1)N1CCN(c2ncnc3c2oc2ccccc23)CC1	esBAF inh 58 (no result: Wnt bcat act, MITF act)
CC1CCC(NC(=O)c2cc3c(s2)CCCC3)CC1 (stereo unspecified)	esBAF inh inconclusive, Wnt bcat act inconclusive, MITF act 100
CCC(c1nnc(SCc2nc3ccccc3s2)n1Cc1ccccc1)N(C)C (stereo unspecified)	esBAF inh 70 (no result: Wnt bcat act)
O=C(C[C@@H]1CC[C@@H]2[C@H](COC[C@@H](O)CN2C(=O)Nc2ccc(F)cc2)O1)NCCc1ccncc1	none (no result: GAA850 FXN act, Wnt bcat act, MITF act)
CC(=O)NCC1CCCN(Cc2cn(-c3ccccc3)nc2-c2ccc3c(c2)OCO3)C1 (stereo unspecified)	none (no result: esBAF inh)
CC(C)NC(=O)N(C)C[C@@H]1Oc2ccc(NC(=O)Nc3ccccc3)cc2CC(=O)N([C@@H](C)CO)C[C@H]1C	none (no result: GAA850 FXN act, Wnt bcat act, MITF act)
O=C(CNC(=O)c1cccs1)Nc1ccc2c(c1)OCCO2	Wnt bcat act 31
C[C@@H]1CN([C@H](C)CO)C(=O)c2cc(NS(=O)(=O)c3cccs3)ccc2O[C@@H](C)CCCCO[C@H]1CN(C)Cc1ccccc1	none (no result: GAA850 FXN act, Wnt bcat act, MITF act)
O=C(Nc1nc(-c2ccc(F)cc2)cs1)C1CCCO1 (stereo unspecified)	Wnt bcat act 45, MITF act 85 (no result: esBAF inh)
O=C(C[C@@H]1C=C[C@H](NC(=O)C2CCC2)[C@H](CO)O1)NCC1CC1	none (no result: GAA850 FXN act, Wnt bcat act, MITF act)
C[C@H](CO)N1C[C@H](C)[C@@H](CN(C)S(=O)(=O)c2cccs2)Oc2c(NS(=O)(=O)c3cn(C)cn3)cccc2C1=O	Wnt bcat act 47
CN(C)CCCNC(=O)C[C@@H]1CC[C@@H]2[C@H](COc3ccc(NS(C)(=O)=O)cc3C(=O)N2C)O1	none (no result: GAA850 FXN act, Wnt bcat act, MITF act)
CC1(C)Cc2c(c(N3CCOCC3)nc3sc(C(N)=O)c(N)c23)CO1	none (no result: esBAF inh)
C[C@H](CO)N1C[C@H](C)[C@@H](CN(C)S(=O)(=O)c2ccc(Cl)cc2)OCCCC[C@H](C)Oc2ccc(NC(=O)Nc3cccc4ccccc34)cc2C1=O	none (no result: GAA850 FXN act, Wnt bcat act, MITF act)
COCC(=O)n1nc(-c2ccccc2)nc1NCc1ccc(N(C)C)cc1	esBAF inh 50
O=C(OCc1ccccc1)N1CCC2CC1c1ccc(/C=C/CCCCl)cc12 (stereo unspecified)	esBAF inh 59 (no result: GAA850 FXN act, MITF act)
CO[C@@H]1CN(C)C(=O)c2cc(NS(=O)(=O)CC(F)(F)F)ccc2OC[C@@H](C)N(Cc2nccs2)C[C@H]1C	none (no result: GAA850 FXN act, Wnt bcat act, MITF act)
CC(C)(C)c1ccc(S(=O)(=O)NCC(=O)Nc2ccc(-c3nc4ccccc4s3)cc2)cc1	esBAF inh 53 (no result: Wnt bcat act)
C[C@@H]1CN([C@H](C)CO)C(=O)c2cc(/C=C/c3ccccc3)cnc2O[C@@H]1CN(C)S(=O)(=O)c1cn(C)cn1	none (no result: GAA850 FXN act, Wnt bcat act, MITF act)
O=c1c2ccccc2nc2n1CCc1c-2[nH]c2ccccc12	Wnt bcat act 41
C[C@H](CO)N1C[C@H](C)[C@@H](CN(C)S(=O)(=O)c2cccs2)Oc2c(NC(=O)Nc3ccc4c(c3)OCO4)cccc2C1=O	esBAF inh 57!
COc1ccc(/C=C/C2=Nc3ccccc3NC(C)(C)C2)cc1OC	esBAF inh 43.7, Wnt bcat act 39.9, MITF act inconclusive
COc1cccc2sc3ccc(C#CC4(O)CCCCC4)cc3c(=O)c12	MITF act 107
CCn1cnc2c(Nc3cccc(Cl)c3)nc(C#N)nc21	esBAF inh 68.9, Wnt bcat act 45.7, MITF act 112.1
CC(=O)N1CCCN(C(=O)c2cc(COc3c(F)cccc3F)on2)CC1	none (no result: esBAF inh)
CNC[C@@H]1Oc2ccc(NS(=O)(=O)c3ccc(OC)cc3)cc2CC(=O)N([C@@H](C)CO)C[C@H]1C	none (no result: GAA850 FXN act, Wnt bcat act, MITF act)
